From PubChem BioAssay (NCI)
The panel holds about 83,000 compounds, 20% with a hit somewhere; the sample as a whole holds those more often.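 Note: values are percent growth. 100 is the growth of untreated cells, values between 100 and 0 indicate rising inhibition; between -100 and 0 indicates cell death.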 A number with no mark means an inactive call. The source made the active and inactive calls. The calls were made as follows: active = growth percent below 10; inactive = the rest.

Legend:
Assay in all cases: NCI-60 one-dose screen, 48 h (100 = growth as untreated, 0 = no growth, -100 = all killed)
Details in all cases: 10 µM unless noted
HCT-15 colon = test system: HCT-15 colon
HT29 colon = test system: HT29 colon
SNB-75 CNS = test system: SNB-75 CNS
SNB-19 CNS = test system: SNB-19 CNS
U251 CNS = test system: U251 CNS
PC-3 prostate = test system: PC-3 prostate
SK-MEL-5 melanoma = test system: SK-MEL-5 melanoma
UACC-62 melanoma = test system: UACC-62 melanoma
LOX IMVI melanoma = test system: LOX IMVI melanoma
SK-MEL-28 melanoma = test system: SK-MEL-28 melanoma

| SMILES | growth (HCT-15 colon) | growth (HT29 colon) | growth (SNB-75 CNS) | growth (SNB-19 CNS) | growth (U251 CNS) | growth (PC-3 prostate) | growth (SK-MEL-5 melanoma) | growth (UACC-62 melanoma) | growth (LOX IMVI melanoma) | growth (SK-MEL-28 melanoma) |
| --- | --- | --- | --- | --- | --- | --- | --- | --- | --- | --- |
| COCCNC(=O)c1ccc(-c2nc3ccc4[nH]ncc4c3c3c2CCCC3)cc1 | 19.3% | 44.5% | -6.65% (active) | 67.7% | 43.4% | 34.8% | 44.8% | 21.4% | 29.1% | 39.6% |
| Clc1ccc(CNc2c3ccccc3nc3ccccc23)cc1 | 23.3% | 15% | 68.4% | 43.1% | 46.2% | 38.7% | 61.2% | 70.7% | 23% | 80.3% |
| CCCC(=O)NC(c1ccc2c(c1)OCO2)c1ccc2cccnc2c1O (stereo not given) | 35% | 25.4% | 17.5% | 29.5% | 14.5% | 33.5% | -12.4% (active) | -5.34% (active) | 12% | 34.5% |
| O=C1Nc2ccccc2/C1=C\c1nc(-c2ccccc2)n2ccccc12 | 80.2% | 91.6% | 79.6% | 103% | 89.6% | 87.4% | 89.7% | 78.3% | 84.6% | 113% |
| Cn1cc(-c2nc(-c3c[nH]c4ccncc34)cs2)c2ccccc21 | -21.6% (active) | 0.469% (active) | 91% | 88.4% | -43.8% (active) | 61.5% | 55.2% | 94.6% | -78% (active) | -79.8% (active) |
| CCc1n(Cc2ccc3ccccc3c2)cc[n+]1Cc1ccc2ccccc2c1 | 70.1% | -32.2% (active) | -5.96% (active) | 5.41% (active) | 4.23% (active) | 2.65% (active) | -93.3% (active) | -43.1% (active) | 1.9% (active) | 2.03% (active) |
| CCCCN1C(=O)/C(=c2\sc3n(c2=O)C2C(NN=3)N(CC)C(=O)N2CC)c2ccccc21 (stereo not given) | 8.29% (active) | 0.704% (active) | -17.6% (active) | 25% | 5.8% (active) | 20.7% | 29.2% | 18.9% | 20.1% | 48.1% |
| C=C(C)[C@@H]1CC[C@]2(C(=O)NCCNCCN)CC[C@]3(C)[C@H](CC[C@@H]4[C@@]5(C)C/C(=C/c6ccncc6)C(=O)C(C)(C)[C@@H]5CC[C@]43C)[C@@H]12 | 91.4% | 96% | 78.1% | 90.2% | 91.2% | 88.8% | 96.3% | 86.6% | 96% | 99.2% |
| CCOC(=O)Cn1c(O)c(N=Nc2ccc(S(N)(=O)=O)cc2)c2cc(Br)ccc21 | 85.4% | 63.7% | 78% | 91.4% | 86.2% | 70.8% | 88.3% | 83.3% | 86% | 85.2% |
| C=C1C(=O)O[C@H]2[C@H]1CC/C(COC(=O)CCSCCC(=O)OC/C1=C/CC[C@@]3(C)O[C@H]3[C@H]3OC(=O)C(=C)[C@@H]3CC1)=C\CC[C@@]1(C)O[C@@H]21 | -6.34% (active) | -9.93% (active) | 48.6% | 55% | 6.76% (active) | -14.5% (active) | 54.3% | -67% (active) | -79.3% (active) | -35.6% (active) |
| O=C1/C(=C/c2ccc(F)cc2)COc2ccc(O)cc21 | 60.7% | 48.7% | 83.7% | 90.4% | 60.8% | 89.2% | 98.5% | 85.2% | 22.5% | 103% |
| Cc1cccc(N2CCN(CC(O)COc3ccc(Cl)cc3)CC2)c1 (stereo not given) | 97.4% | 114% | 104% | 98.3% | 95.7% | 91.9% | 97.4% | 96.4% | 97.6% | 117% |
| O=C1N(Cc2ccccc2Cl)c2ccccc2C12NN=C(c1cccc(Cl)c1)S2 (stereo not given) | 0.214% (active) | 94.4% | 16.7% | 20.9% | -30% (active) | -64.3% (active) | 14.5% | -44.3% (active) | -19.4% (active) | 7.1% (active) |
| Cc1cc(N)c2cc(NC(=O)/C=C\c3ccccc3Cl)ccc2n1 | 10.9% | -64.4% (active) | -90.8% (active) | -86.3% (active) | -85.9% (active) | -91.5% (active) | -94.9% (active) | -80.9% (active) | -75.1% (active) | -96.1% (active) |
| COc1ccc(-c2nc(SCC(C)C)nc(N/N=C\c3ccc(F)cc3)c2C#N)cc1 | 85.3% | 90.5% | 80% | 81% | 94.5% | 84.9% | 103% | 88.6% | 97.4% | 98.8% |
| O=C(Nn1c2c(sc1=Nc1ccccc1)C(=O)c1ccccc1C2=O)c1cc2ccc1CCc1ccc(cc1)CC2 | 51.3% | 91.8% | 36.3% | 60.7% | 82.6% | 66.3% | 39.7% | 70.8% | 62.2% | 92.4% |
| Cc1nnc(-n2c(O)cc(=O)n(-c3ccccc3)c2=S)nc1/C=C/c1ccc(N(C)C)cc1 | 28.9% | 24.3% | 17.3% | 59.8% | 53.7% | 67.1% | 60.6% | 11.7% | 18.8% | 58.6% |
| N=C(N)c1ccc(-c2ccc(-c3ccc(F)cc3)o2)o1 | -0.304% (active) | -20.3% (active) | 20% | 26.7% | -11.7% (active) | 19.3% | 21.7% | 57.5% | -61.6% (active) | 65.1% |
| COC(=O)c1cc(-c2ccccc2)[nH]c1N/N=C/c1c(Cl)cccc1Cl | 15% | -8.44% (active) | 0.903% (active) | 13.6% | 12.1% | 5.23% (active) | 16.8% | 42.4% | 21% | 11.4% |
| CCCCC[C@@H]1Cc2cc(O)c(C(=O)O)c3c2[C@H](C[C@]2(OC[C@@H](CC(=O)[C@@](C)(CC)C(=O)OC)[C@@H]2C)O3)O1 | 91.6% | 116% | 96.9% | 94.3% | 103% | 106% | 108% | 88.9% | 103% | 118% |
| COc1cc2c(c(OC)c1OC)CCC(c1cccc(C(=O)Nc3cccc(Br)c3)c1)O2 (stereo not given) | 67% | 58.1% | 69% | 81.6% | 71.5% | 49.1% | 55.6% | 52.8% | 74% | 87.9% |
| CCOC(=O)c1c(NC(=O)c2ccc(C(C)C)cc2)sc2c(CN(C)C)c(O)ccc12 | -49.2% (active) | 27% | 98.5% | 57.8% | 6.18% (active) | 96.1% | 80.7% | 53.8% | -83.3% (active) | -14.9% (active) |
| C/C(=C(/c1ccc(Cl)cc1)c1ccc(OCCN2CCCC2)cc1)c1ccc(Cl)cc1 | 42.1% | 9.33% (active) | 115% | 85.8% | 68.6% | 66.4% | 82.4% | 93.9% | 78% | 92.8% |
| Cc1ccc(-c2nc3nc(-c4ccc(F)cc4)nc(N4CCNCC4)c3o2)cc1 | -80% (active) | -78.1% (active) | -2.57% (active) | 40.5% | -30.9% (active) | 14.8% | 96.9% | 91.1% | -92% (active) | 114% |
| N#Cc1c(-c2ccccc2)cc(-c2ccccc2)n(CCCCCC(=O)Nc2ccccc2N)c1=O | 51.7% | 43.7% | 32.2% | 68.2% | 61.2% | 43.7% | 21.2% | 65.5% | 26.2% | 80.5% |
| COc1ccc(NC(=O)c2sc3nc(C)c(C(=O)/C=C/c4cccc(OC)c4)cc3c2N)cc1 | -12.8% (active) | 1.21% (active) | 11.2% | 8.88% (active) | 1.61% (active) | 55.2% | 71.3% | 56.6% | -73.1% (active) | 80.7% |
| O=C1CNC(c2ccccc2)C(c2ccccc2)N1 (stereo not given) | 104% | 85.2% | 75.8% | 100% | 97.5% | 81.6% | 104% | 96.6% | 92.1% | 171% |
